# LMP1 NFkB inh – inhibitors of Epstein-Barr LMP1-induced NF-kappaB reporter; LMP1-induced NF-kappaB luciferase reporter cells, luminescence; 350,000 tested, 0.69% active; inhibition, % at 12.5 µM; in the data active = inhibition above about 41%
# TROY signal inh – inhibitors of TROY-dependent NF-kB signaling. Q293 LMP1-TROYcd NF-kB luciferase reporter, 4 h. AID 1347056. 360,000 tested, 0.98% active. inhibition, % at 10 µM;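 active = compounds whose plate-normalised and pattern-corrected inhibition of the luciferase reporter signal at the single screening dose is 50% or more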
# HSP90 inh – inhibitors of HSP90 luciferase refolding in rabbit reticulocyte lysate. luciferase refolding luminescence, 3 h. 290,000 tested, 0.91% active. inhibition, % at 5.6 µM;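 active = inhibition above the screen-wide mean plus 3 SD, computed separately per campaign, cut at about 16% in these data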;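 also: inhibitors lower the luminescence because luciferase stays unfolded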
# HSF1 inhib – HSF1 inhibition | NIH3T3-HGL HSE-luciferase, MG132-induced, luminescence 8 h; hits give low values | activity change, negative = inhibition, % at 7.5 µM (by protocol) | 300,000 tested, 0.77% active;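 active = more than half of replicate wells show activity change below -50%, luminescence cut by over half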;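 also: luciferase reports HSF-1 transcriptional activity via heat shock element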
# TWEAK Fn14 block – inhibitors of TWEAK-Fn14 interaction signaling; TWEAK-stimulated Fn14 reporter cells, luciferase luminescence, 8 h; inhibition, % at 10 µM; 360,000 tested, 2% active; in the data active = inhibition above about 50%
# HSF1 activator – increases HSF-1 driven luciferase reporter signal | NIH3T3-HGL HSF-1 luciferase reporter, MG132, 8 h; 100% = twice DMSO control signal | activation, % at 9 µM | 300,000 tested, 1.7% active;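 active = mean replicate activation of at least 50% with a set share of replicates each reaching 50%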
# Hits are given with their value; n = inactive; x = no result given. Most compounds without a hit are left out; they make up all but 4.7% or so of the library.
SMILES,LMP1 NFkB inh,TROY signal inh,HSP90 inh,HSF1 inhib,TWEAK Fn14 block,HSF1 activator
O=C(c1ccco1)N1CCN(c2ccc(Cl)c(Cl)c2)CC1,n,n,n,n,n,99
COc1c(C)cccc1C(=O)Nc1ccc(N2CCOCC2)c(Cl)c1,n,n,n,n,n,60.3
Brc1ccc(/C=N/Nc2nc3ccccc3o2)cc1,n,n,n,n,n,63
COCCN(C(=O)COC(=O)c1ccc2ccccc2c1)c1c(N)n(Cc2ccccc2)c(=O)[nH]c1=O,n,n,x,x,n,x
CC(=O)c1cccc(Nc2nc(-c3sc(C)nc3C)cs2)c1,n,n,n,n,n,n
O=c1ccoc2ccccc12,x,n,x,x,n,x
CCOC(=O)NC(=O)CSc1nc(C)cc(C(F)(F)F)c1C#N,n,n,n,n,n,n
CCCNC(=O)C1(C)CCCN(Cc2cc(-c3ccccc3)nn2C)C1 (stereo not given),x,n,x,x,n,x
CC(C)CC1C(=O)N(Cc2cn(CCC3OCCCO3)nn2)CCS(=O)(=O)N1Cc1ccc(-c2ccncc2)cc1 (stereo not given),n,n,x,x,n,x
C=C(C)Cn1c(SCC(=O)O)nnc1-c1ccc(OC)cc1,n,n,n,n,n,58.9
CC(=O)Nc1ccc(-c2nnn(CC(=O)Nc3ccc4c(c3)OCO4)n2)cc1Cl,n,n,n,-59.2,n,n
COc1ccc(OCC(=O)Nn2c(-c3ccc(C)cc3)nc3ccccc3c2=O)cc1,n,71.6,n,n,71.9,n
Cc1ccc(-n2c(C)cc(C(=O)COc3cccnc3[N+](=O)[O-])c2C)cc1,n,n,n,n,62.7,n
CCN(C(=S)Nc1cc(S(=O)(=O)N2CCOCC2)ccc1Cl)c1cccc2ccccc12,n,n,n,n,87,n
CN(c1ccccc1)S(=O)(=O)c1cccc(NC(=O)c2cccc(C#N)c2)c1,n,n,x,x,n,x
COc1ccc(C(C)=O)cc1CN1C(=O)C(C)ON=C1c1cccc(C(F)(F)F)c1 (stereo not given),x,n,x,x,n,x
Cc1ccc(C)c(NS(=O)(=O)c2ccc(-c3cnc(C4CC4)o3)cc2)c1,n,n,n,n,n,n
COc1cc(C(=O)Nc2nc3ccccc3[nH]2)cc(OC)c1OC,n,n,n,n,n,n
Fc1ccc(-c2cn3cc(C(F)(F)F)cc(Cl)c3n2)cc1,n,n,n,n,n,83
Cc1cc2nc(C3CCCCC3)c(Cc3cccc(Cl)c3)n2c(C)c1Br,x,n,x,x,n,x
CCN(CC)c1ccc(/C=N/NC(=O)c2cccc(S(=O)(=O)N3CCOCC3)c2)cc1,n,n,n,n,n,n
O=c1[nH]c(-c2ccccc2)ncc1OCc1ccccc1,n,n,x,x,n,x
CCOc1ccc(-c2ccc(SC)nn2)cc1,59,75,73,n,n,n
CC1(C(=O)Nc2cnc3ccccc3c2)CCN1Cc1ccc(OC(F)(F)F)cc1 (stereo not given),x,n,x,x,n,x
Nn1c(SCC(=O)N2CCCC2)nnc1-c1cccs1,n,n,x,x,n,x
SMILES,LMP1 NFkB inh,TROY signal inh,HSP90 inh,HSF1 inhib,TWEAK Fn14 block,HSF1 activator
Clc1ccc(-c2nc3c4ccccc4ccn3c2Cc2ccsc2)cc1,x,n,x,x,n,x
Cc1ccsc1C(=O)N1CCC1(C)C(=O)Nc1ccc2c(c1)OCCO2 (stereo not given),x,n,x,x,n,x
CCCNC(=O)C[C@H]1C[C@H]2c3cc(NC(=O)Nc4ccc(F)cc4)ccc3O[C@H]2[C@@H](CO)O1,n,n,x,x,n,x
O=C(CSc1ccccc1)Nc1ccc2sccc2c1,n,n,n,n,n,n
O=C(NCc1ccco1)c1sc2ccccc2c1Cl,n,n,n,n,n,66
Cc1ccc2cccnc2c1NC(=S)NC(=O)c1ccccc1,n,n,n,n,n,137.2
CCOc1ccc(NC(=O)c2cnccn2)cc1,n,n,n,n,n,n
CCCCCCC(=O)N(O)C1CC(=O)N(c2ccc(Br)cc2)C1=O (stereo not given),43,n,n,n,n,n
Cc1ccc(-c2cc3ccccc3nc2N)cc1,n,n,n,n,n,n
CS(=O)(=O)Nc1cccc(C2=NN(C(=O)CCCC(=O)O)C(c3cccs3)C2)c1 (stereo not given),n,n,n,n,n,63
c1ccc2c(-c3nc(-c4ccncc4)no3)cccc2c1,n,n,n,n,n,78.1
Cc1ccc(C(=O)NCCN2CCC(n3c(=O)[nH]c4ccccc43)CC2)cc1,x,n,x,x,n,x
CCNC(=O)C1CCCN(Cc2cc(C(F)(F)F)ccc2Cl)CC1 (stereo not given),x,n,x,x,n,x
CCC(C)c1ccc(S(=O)(=O)N2CCN(C(=O)COc3ccc4c(C)cc(=O)oc4c3)CC2)cc1 (stereo not given),n,x,n,n,57.6,n
Cc1c(C(=O)Nc2nc3ccccc3[nH]2)oc2ccc(Br)cc12,n,n,n,n,n,n
O=C(CC(=O)c1ccccc1O)c1ccc(F)cc1,n,n,n,n,n,75.2
COc1cccc(N2CCN(CC(=O)C34CC5CC(CC(C5)C3)C4)CC2)c1,n,n,n,n,n,n
Brc1ccccc1-c1nnc(SCc2nc3ccccc3s2)o1,n,n,n,n,n,54.5
C/C(=N\NC(=O)CCc1ccc(S(=O)(=O)N2CCOCC2)cc1)c1ccc(Br)cc1,n,n,n,n,n,60.8
CCCc1[nH]nc2c1C(C1CCCCC1)C(C#N)=C(N)O2 (stereo not given),n,n,n,n,54.7,n
COc1ccc(OC)c2[nH]c(=O)c(CCNC(=O)c3ccc(S(=O)(=O)N(C)C)cc3)cc12,68.7,n,n,n,n,n
COc1ccc(/C=C/c2nc(N)nc(-c3ccccc3O)n2)cc1OC,n,n,n,n,55,n
O=C(NCc1ccncc1)[C@@H]1CCCN1C(=O)[C@@H]1CCCN1C(=O)c1ccccc1Cl,x,n,x,x,n,x
COc1ccccc1N(C)S(=O)(=O)c1ccc(C(=O)NCCc2ccc(F)cc2)cc1,n,n,n,n,53.3,n
Cc1cccc(-c2noc(-c3ccc4c(c3)OCO4)n2)c1,n,n,n,n,56.7,n
CCCCNC(=O)C1(C)CCCCN1C(=O)c1cc(-c2ccccc2)cs1 (stereo not given),x,n,x,x,n,x
CCCCn1nnnc1C(c1cc2ccccc2o1)N1CCN(c2ncccc2C#N)CC1 (stereo not given),x,n,x,x,n,x
CCN(Cc1ccccc1)C(=O)C1CCN(Cc2sccc2C)CC1,n,n,n,-56,n,n

# Bioassay records (PubChem)
